The source of these data is PMC4336329 (PLoS ONE, 2015).

Screen size: about 310,000 compounds; about 14,000 (4.5%) showed an effect of 50% or more. Effects have a minus sign here. The sample as a whole holds a higher share of strong results than the screen did.
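Note: peak tail current of the secondary pulse compared with the same well before compound.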

Sequence of human ether-à-go-go-related gene (hERG) potassium channel (Q12809 whole entry, looked up): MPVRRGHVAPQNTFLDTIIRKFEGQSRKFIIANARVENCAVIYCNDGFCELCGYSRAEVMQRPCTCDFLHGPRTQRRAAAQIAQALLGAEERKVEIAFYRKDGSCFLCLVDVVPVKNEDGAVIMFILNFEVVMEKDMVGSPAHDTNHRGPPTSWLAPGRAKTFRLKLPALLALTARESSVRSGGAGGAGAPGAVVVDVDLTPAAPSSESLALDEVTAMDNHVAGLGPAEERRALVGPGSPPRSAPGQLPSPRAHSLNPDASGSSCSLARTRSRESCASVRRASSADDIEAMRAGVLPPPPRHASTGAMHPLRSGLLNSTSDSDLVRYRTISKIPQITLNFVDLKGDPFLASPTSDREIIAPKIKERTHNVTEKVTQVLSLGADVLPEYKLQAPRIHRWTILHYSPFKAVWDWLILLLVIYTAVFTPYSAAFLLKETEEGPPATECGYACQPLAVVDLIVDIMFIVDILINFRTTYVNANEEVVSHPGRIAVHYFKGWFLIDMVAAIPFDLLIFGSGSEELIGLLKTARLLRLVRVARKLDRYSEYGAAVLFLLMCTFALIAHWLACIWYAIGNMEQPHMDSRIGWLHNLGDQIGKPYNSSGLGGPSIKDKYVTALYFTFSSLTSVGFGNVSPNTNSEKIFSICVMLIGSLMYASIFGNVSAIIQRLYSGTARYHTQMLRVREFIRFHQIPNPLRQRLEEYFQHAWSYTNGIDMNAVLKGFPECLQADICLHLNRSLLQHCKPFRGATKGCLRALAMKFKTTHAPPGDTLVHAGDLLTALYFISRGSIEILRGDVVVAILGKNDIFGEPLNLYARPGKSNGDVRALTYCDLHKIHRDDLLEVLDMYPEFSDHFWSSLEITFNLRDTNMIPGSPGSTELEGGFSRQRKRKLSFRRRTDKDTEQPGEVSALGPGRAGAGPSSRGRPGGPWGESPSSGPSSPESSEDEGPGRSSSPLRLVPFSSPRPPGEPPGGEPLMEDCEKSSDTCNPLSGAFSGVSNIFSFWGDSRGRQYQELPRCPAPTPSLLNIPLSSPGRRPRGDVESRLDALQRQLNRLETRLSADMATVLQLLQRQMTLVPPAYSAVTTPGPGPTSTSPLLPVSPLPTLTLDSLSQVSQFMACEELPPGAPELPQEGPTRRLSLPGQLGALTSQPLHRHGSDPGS

The assay concerns the target human ether-à-go-go-related gene (hERG) potassium channel (human, UniProt Q12809). Nature of the assay: primary screen, population patch clamp on CHO cells stably expressing hERG; higher = less effect of the substance.
With `C[n+]1c2n(c3ccccc31)N=C(c1ccccc1)CS2.[Br-]`, the “hERG current change (%, negative = inhibition) at 10uM” value was -47.3%. The figure for `COc1ccc(C2=CC(c3c(C)nn(-c4ccccc4)c3Cl)n3nnnc3N2)cc1OC` (stereo not drawn) is 11.4%; for `CC1CCCCN1Cc1c(O)ccc2c(=O)c(-c3nc4ccccc4s3)coc12` (stereo not drawn) it is -48%; for `Cc1ccc(/C(O)=C/C(=O)C(=O)NNC(=O)C(O)(c2ccccc2)c2ccccc2)cc1` it is 14.5%. The figure for `Cc1ccc(Nc2c([N+](=O)[O-])cc(C(=O)N3CC(=O)Nc4ccccc43)cc2[N+](=O)[O-])c(C)c1` is 15.2%. The figure for `COc1ccc(C(=O)NCC(=O)OCC(=O)Nc2cccc(S(=O)(=O)N3CCCC3)c2)cc1` is -15.8%; for `CCCCCCCCn1c(N2CCN(c3cccc(Cl)c3)CC2)nc2c1c(=O)[nH]c(=O)n2C` it is 5.65%; for `Cc1ccc(C(=O)NNC(=O)CCN2C(=O)C3CCCCC3C2=O)cc1` (stereo not drawn) it is -5.88%.

On to `CC(C)C12CN3CCN(CC(C3)/C1=N\NC(=O)Nc1ccccc1)C2`, for which the “hERG current change (%, negative = inhibition) at 10uM” value is given as -16.1%.

As for `CN(C(=O)CN1CC=C(c2ccccc2)CC1)c1c(N)n(Cc2ccccc2)c(=O)[nH]c1=O`, the “hERG current change (%, negative = inhibition) at 10uM” value was 25.8%. The figure for `CC(C)(CO)C(O)C(=O)NCCCO` (stereo not drawn) is 11.5%; for `Cn1c(CN2CCCCC2)nc2cc(NC(=O)c3ccc(F)cc3)ccc21` it is -54.2%; for `COCc1[nH]nc2c1C(C1C=CCCC1)C(C#N)=C(N)O2` (stereo not drawn) it is -8.37%. To `Cc1ccccc1NC(=O)Cn1nnc(S(=O)(=O)c2ccc(C(C)(C)C)cc2)c1N` belongs 4.35%; to `Cc1nn(C(=O)c2ccco2)c(C)c1CN1C(=O)c2ccccc2C1=O`, -12.2%. Turning to `CCNc1ccc([N+](=O)[O-])cc1`, the “hERG current change (%, negative = inhibition) at 10uM” value turned out to be 4.89%. To `O=C(O)c1cccc(Cn2c(Cl)c(/C=N/NC(=O)c3ccco3)sc2=O)c1` belongs 38.3%. To `C=CCSc1nnc2n(-c3ccccc3OC)c(=O)c3c4c(sc3n12)CCC4` belongs -64.5%. As to `Cc1ccc(OCCN2CCN(C)CC2)c([N+](=O)[O-])c1.O=C(O)C(=O)O`, the “hERG current change (%, negative = inhibition) at 10uM” value is reported as 6%.

Consider `COc1cccc(-n2cnc3c(sc4nc(N5CCOCC5)c5c(c43)CCCC5)c2=O)c1`, for which the “hERG current change (%, negative = inhibition) at 10uM” value is 5.92%.

On to `Cc1ccc(CSCc2ccc(C(=O)O)o2)cc1`, for which the “hERG current change (%, negative = inhibition) at 10uM” value is on record as 21.8%. The figure for `CCN(CC)CC(O)Cn1c(-c2ccccc2Cl)nc2ccccc21` (stereo not drawn) is -25.2%. To `CC1CCCN(c2nc(NCc3ccco3)nc(N)c2[N+](=O)[O-])C1` (stereo not drawn) belongs -54.3%; to `O=C(c1ccco1)N1CCN(C(c2ccccc2)c2nnnn2Cc2cccs2)CC1` (stereo not drawn), -38.9%; to `CCn1c(COc2ccccc2OC)nc2ccccc21`, 2.28%. To `COc1ccc(CN2CCN(Cc3csc(C(C)=O)c3)CC2CCO)c(C)c1C` (stereo not drawn) belongs -58.1%. As to `CCCCNCCOCCOc1ccc(C)cc1Br.O=C(O)C(=O)O`, the “hERG current change (%, negative = inhibition) at 10uM” value was -32.1%. To `COC(=O)C1=C(c2ccc(OC(F)(F)F)cc2)C[C@@H]2CC[C@H]1N2C(=O)NCC1CC1` belongs -58.6%.

In the case of `COc1ccc(-c2cc(C#N)nc(N3CCNCC3)n2)cc1`, the “hERG current change (%, negative = inhibition) at 10uM” value is on record as -79.3%.

Turning to `CC1CCc2nc(NC(=O)CN3CCN(Cc4ccc5c(c4)OCO5)CC3)sc2C1` (stereo not drawn), the “hERG current change (%, negative = inhibition) at 10uM” value was -66.7%. To `CC(=O)c1ccc(OC(=O)C2CSC3(C)CCC(=O)N23)cc1` (stereo not drawn) belongs 12.4%. To `COc1ccc(CN(CC(=O)NCc2ccc3c(c2)OCO3)C(=O)c2csnn2)cc1` belongs -39.8%; to `CCN(CCCNC(=O)COc1cc(=O)n(C)c2ccccc12)c1ccccc1`, -41.3%.

With `O=[N+]([O-])c1ccc(N2CCCCCC2)c([N+](=O)[O-])c1`, the “hERG current change (%, negative = inhibition) at 10uM” value worked out at 3.24%. To `CCc1cc2cc3c(cc2nc1SCC(=O)N1CCN(C(=O)c2ccco2)CC1)OCO3` belongs -28.7%; to `CCN(CC)C(=O)N1CCC(NC(=O)c2ccccc2)CC1`, 12.6%; to `CC(Nc1nc(-c2cccc(Br)c2)cs1)c1nc2cc(Cl)c(N3CCCCC3)cc2n1CCOCCO` (stereo not drawn), -19.1%. On to `CCCc1cc(=O)oc2c(C)c(OCC(=O)N3C[C@H]4C[C@@H](C3)c3cccc(=O)n3C4)ccc12`, for which the “hERG current change (%, negative = inhibition) at 10uM” value is -23.9%. The figure for `CCCCCn1cc(C(=O)C(=O)N2CCOCC2)c2ccccc21` is -26.3%. The figure for `O=C(CCC(=O)N/N=C/c1ccc(Br)s1)NCc1ccccc1` is 5.19%; for `CC(C(=O)N1CCN(Cc2ccccc2)CC1)c1ccc([N+](=O)[O-])cc1` (stereo not drawn) it is -43.7%. The figure for `COC(=O)/C=C1\C(=O)N(c2nc3ccc(OC)cc3s2)C(=S)N1c1ccc(F)cc1` is -7.23%; for `Cc1ccc(NC(=O)Cc2noc3ccccc23)c(C)c1` it is 11.2%; for `Cc1cc(N2CCN(c3ccc([N+](=O)[O-])c4cccnc34)CC2)c2ccccc2n1` it is -64.3%. With `COc1ccc(CN2CC(C(N)=O)Oc3ccccc32)cc1F` (stereo not drawn), the “hERG current change (%, negative = inhibition) at 10uM” value was determined as 3.16%. The figure for `O=C(Nc1ccc(S(=O)(=O)N2CCOCC2)cc1)c1ccccc1F` is 6.32%. The figure for `CC(=O)c1ccc(N/N=C2/CCCNC2=O)cc1` is 11.3%.

On to `COc1cccc(/C=C(\CC(=O)O)c2nc3ccccc3s2)c1`, for which the “hERG current change (%, negative = inhibition) at 10uM” value is 11.6%.

Turning to `CCN(CC)S(=O)(=O)c1ccc(N2CCCC2)c(C(=O)OCC(=O)N2CCCC2)c1`, the “hERG current change (%, negative = inhibition) at 10uM” value is -3.73%. The figure for `COc1cccc(C(=O)C2CCCN(CC3=Cc4cc(OC)ccc4OC3)C2)c1` (stereo not drawn) is -56.6%. The figure for `O=C(NC(=S)Nc1cccnc1Cl)c1ccc(Cl)cc1` is 15.5%; for `CCCc1nc(SCc2cccnc2)c2c(=O)n(C)c(=O)n(C)c2n1` it is -57.3%; for `CCN(CC(=O)Nc1c(F)cccc1F)C(=O)CCNC(=O)c1ccc([N+](=O)[O-])cc1` it is -55.4%. The figure for `O=C(NCc1ccccc1Cl)c1ccc2ccccc2n1` is -1.85%.
